Most compounds without a hit are left out; they make up all but 7.9% or so of the library.
Lassa entry inh: blocks Lassa virus binding to or entry into cells; Lassa virus pseudotype entry inhibition, cell reporter; Potency, µM (top dose mostly 37.9 µM), most hits filed as inhibitors; AID 540256; 300,000 tested, 1.2% active; calls by dose curve; tested in HEK293 cells; further: nearly all actives have a fitted effect of over 50% in size
HCMV inh: blocks human cytomegalovirus replication | HFF cells, HCMV-luciferase reporter, 72 h; hits give low values | activity change, negative = inhibition, % at 57.5 µM | 410,000 tested, 4.5% active; in the data active means activity change below about -60%; inconclusive means no clear call, values can overlap the other calls; inactive means above about -39%
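Inhibition of viral replication was scored as loss of reporter luminescence in HFFs infected with HCMV-luciferase (MOI 1 PFU/cell) for 72 h; compounds tested at 2 doses, normalized to buffer and Salinomycin controls.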
HCV inhibitor: inhibitors of hepatitis C virus infection. 340,000 tested, 3.4% active. Potency, µM (top dose mostly 41.8 µM), usual class: inhibitors. Huh7.5.1 HCVcc-Cre infection, luciferase reporter, 44 h; active means well fitted inhibition curve with a large enough effect; inconclusive means small, poorly fitted or top-dose-only effect, or another doubt; inactive means no such curve, though single readings can be large or run the other way
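Infectious HCVcc-Cre (~0.5 moi) was added to cells just after compound, with cells seeded 4 h earlier at 1,000 per well. Luciferase activity after 44 h culture reported infection; substrate was incubated 15 min at room temperature before reading.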
FMDV antiviral: antivirals against foot and mouth disease virus; AID 1159524; 410,000 tested, 1.2% active; Potency, µM (doses to about 57.9 µM), hits mostly inhibitors; FMDV antiviral cell-based qHTS; calls by dose curve; tested in HEK293T cells; further: read-out not given here; nearly all actives have a fitted effect of over 45% in size
MARV entry inh: inhibitors of Marburg virus binding or cell entry. Marburg virus pseudotyped entry inhibition, cell reporter. Potency, µM (doses to about 37.8 µM), usual class: inhibitors. 300,000 tested, 1.8% active. AID 540276; calls by dose curve; tested in HEK293 cells
Large screens that a line does not name were inactive; ! = a repeat was not active.

O=C(Nc1ccc(S(=O)(=O)NC2=NCCCCC2)cc1)c1cccs1	HCMV inh -102.0, HCV inhibitor inconclusive (no result: Lassa entry inh, MARV entry inh)
CCN(CC)CCCNc1oc(/C=C/c2ccc(OC)c(OC)c2)nc1C#N	HCMV inh inconclusive (no result: HCV inhibitor)
COc1ccc(/C=N/Nc2cc(C)nc(NS(=O)(=O)c3ccc(C)cc3)n2)cc1	HCMV inh -62.2
Cn1c(=O)oc2cc(S(=O)(=O)N3CCC(C(=O)NCc4ccccc4)CC3)ccc21	none
C#CCSC1=C(C#N)[C@@H](c2cccs2)C(C(=O)OCC)=C(C)N1	none (no result: Lassa entry inh, HCMV inh, HCV inhibitor, FMDV antiviral)
CCc1cccc(NC(=O)C(NS(=O)(=O)c2ccc3nc(C)sc3c2)C(C)C)c1 (stereo not drawn)	none (no result: HCV inhibitor)
S=C(NNc1ccc2ccccc2c1)NC1CCCCC1	HCMV inh -60.2, MARV entry inh inconclusive
Cc1ccc(NC(=O)c2c(C(F)(F)F)nn(C)c2SCc2cccc(C(F)(F)F)c2)cc1C	Lassa entry inh inconclusive, HCMV inh -88.1, HCV inhibitor inconclusive, MARV entry inh inconclusive
Cc1nnc(SCC(=O)N2CC(=O)Nc3ccccc32)n1Cc1ccccc1	MARV entry inh inconclusive
CC(C)n1c(=S)[nH]c2cc(Cl)ccc21	HCMV inh -72.0 (no result: Lassa entry inh, MARV entry inh)
CCOc1ccccc1C(=O)NC1(C(F)(F)F)C(=O)Nc2c1c(=O)[nH]c(=O)n2-c1ccccc1 (stereo not drawn)	FMDV antiviral inconclusive, MARV entry inh inconclusive (no result: HCV inhibitor)
Cc1nc(NC(=O)CC(C)C)sc1-c1csc(Nc2ccc(Cl)cc2)n1	HCV inhibitor 7.08µM (no result: Lassa entry inh, MARV entry inh)
CCN(CC)S(=O)(=O)c1ccc2c(c1)N(CC(=O)NCc1ccccc1)C(=O)C1CCCCN21 (stereo not drawn)	Lassa entry inh inconclusive (no result: HCV inhibitor, MARV entry inh)
COc1ccc(NC(=O)c2c(-c3ccc(C)cc3)nnc3ccccc23)c(OC)c1	none (no result: HCV inhibitor, MARV entry inh)
Cc1cccc(S(=O)(=O)Nc2ccc(-c3cn4ccccc4n3)cc2)c1	Lassa entry inh inconclusive
COc1ccc(S(=O)(=O)NCC2CCC(C(=O)NCCCN3CCCC3=O)CC2)cc1 (stereo not drawn)	none (no result: Lassa entry inh, MARV entry inh)
COc1ccccc1N(CC1CO1)S(=O)(=O)c1ccccc1 (stereo not drawn)	none
CCN(c1ccccc1C)S(=O)(=O)c1nnc(NC(=O)c2ccccc2C)s1	Lassa entry inh inconclusive (no result: HCV inhibitor, MARV entry inh)
COC(=O)C1=C(c2ccc(Cl)c(C(F)(F)F)c2)C[C@@H]2CC[C@H]1N2C(=O)NCCNC(C)=O	none (no result: Lassa entry inh, MARV entry inh)
CN(C(=O)NCc1noc2ccccc12)c1cccc(Cl)c1	none (no result: HCV inhibitor, MARV entry inh)
Cc1ccc(Cn2c(SCC(=O)N3CC(=O)Nc4ccccc43)nc3ccccc3c2=O)cc1	Lassa entry inh inconclusive, HCMV inh -76.3, HCV inhibitor 10µM, MARV entry inh inconclusive
Cc1ccc(NS(=O)(=O)c2cccc(C(=O)NCCCN3CCCC3=O)c2)cc1	HCMV inh -100.6, MARV entry inh inconclusive
CCOC(=O)c1sc(=S)n(C)c1NC(=O)c1ccc(C(C)(C)C)cc1	Lassa entry inh inconclusive, HCMV inh -72.9, FMDV antiviral 25.1µM, MARV entry inh 14.1µM
O=C(Cc1ccccc1)NNc1c2ccccc2nc2ccccc12	HCMV inh -66.6, HCV inhibitor inconclusive, MARV entry inh inconclusive
OC(c1ccccc1)(c1ccc(Cl)cc1)C1CN2CCC1CC2 (stereo not drawn)	Lassa entry inh 12.6µM, HCV inhibitor 2.82µM, MARV entry inh inconclusive
COC(=O)C1=C(c2ccc(F)cc2F)C[C@@H]2CC[C@H]1N2C(=O)N1CCC(O)CC1	HCMV inh -62.4 (no result: Lassa entry inh, MARV entry inh)
COC(=O)C1=C(c2ccc(F)cc2OCc2ccccc2)C[C@@H]2CC[C@H]1N2C(=O)N1CCCC1	HCV inhibitor 11.2µM, FMDV antiviral inconclusive (no result: Lassa entry inh, MARV entry inh)
Cc1cc(N/N=C/c2ccc(O)cc2O)nc(-c2ccccc2O)n1	Lassa entry inh inconclusive, HCV inhibitor inconclusive, MARV entry inh inconclusive (no result: HCMV inh)
COC(=O)C1=C(c2ccc(F)cc2OCc2ccccc2)C[C@@H]2CC[C@H]1N2C(=O)NCc1ccccc1Cl	HCMV inh -62.7, HCV inhibitor inconclusive (no result: Lassa entry inh, MARV entry inh)
O=C(Nc1nc(-c2ccc(Oc3ccccc3)cc2)cs1)C1=COCCO1	Lassa entry inh inconclusive, HCMV inh -64.0, HCV inhibitor inconclusive, FMDV antiviral inconclusive, MARV entry inh inconclusive
S=C(Nc1ccc(Cl)c(Cl)c1)NC1CCCCC1	HCMV inh -98.9, HCV inhibitor inconclusive, MARV entry inh inconclusive
O=C(COc1ccccc1-c1nc(-c2ccccc2)no1)Nc1cccc([N+](=O)[O-])c1	none (no result: HCV inhibitor)
CSc1ncc(Cl)c(C(=O)Nc2ccc(S(=O)(=O)N3CCC(C)CC3)cc2)n1	Lassa entry inh inconclusive, HCMV inh -76.5, FMDV antiviral inconclusive, MARV entry inh inconclusive (no result: HCV inhibitor)
Cc1ccc(S(=O)(=O)NCC2CCC(C(=O)NCCCN3CCCC3=O)CC2)cc1 (stereo not drawn)	HCMV inh -62.1
COC(=O)C1=C(c2cc3ccccc3o2)C[C@@H]2CC[C@H]1N2C(=O)N1CCCC1	HCMV inh -60.2, HCV inhibitor inconclusive (no result: Lassa entry inh, MARV entry inh)
CCCc1nc2oc3c(NCCCN(C)C)ncnc3c2c2c1CCCC2	Lassa entry inh inconclusive, HCMV inh -98.1, MARV entry inh inconclusive
CCS(=O)(=O)c1ncc(Cl)c(C(=O)Nc2ccc(S(=O)(=O)N3CCC(C)CC3)cc2)n1	Lassa entry inh inconclusive, HCMV inh -99.6, HCV inhibitor inconclusive, FMDV antiviral 14.1µM, MARV entry inh inconclusive
O=C(CCc1nc2sc3c(c2c(=O)[nH]1)CCCC3)NCCOc1ccccc1	Lassa entry inh inconclusive, HCV inhibitor inconclusive
COc1ccc(N(C)S(=O)(=O)c2cccc(C(=O)NCC3CCCO3)c2)cc1 (stereo not drawn)	Lassa entry inh inconclusive, HCMV inh inconclusive
COc1ccc(OC)c2sc(NC(=O)C3=COCCO3)nc12	HCV inhibitor 11.2µM (no result: Lassa entry inh, MARV entry inh)
CS(=O)(=O)N(Cc1ccccc1)c1ccc(C(=O)Nc2cccc(Cl)c2)cc1	Lassa entry inh inconclusive (no result: HCV inhibitor, MARV entry inh)
COc1ccc(/C=N/Nc2cc(C)nc(-n3nc(C)cc3C)n2)cc1	Lassa entry inh inconclusive, HCMV inh -98.6, HCV inhibitor inconclusive, FMDV antiviral 31.6µM, MARV entry inh 16.4µM
CSc1cc(-c2ccncc2)nc(-c2ccc(Cl)cc2)c1	HCV inhibitor inconclusive, MARV entry inh 4.47µM (no result: HCMV inh)
CC(Oc1ccc(Cl)cc1Cl)C(=O)NNC(=O)c1ccncc1 (stereo not drawn)	none
CCN(CC)CC(=O)N1c2ccccc2Oc2c(c(=O)n(C)c(=O)n2C)C1c1cccc([N+](=O)[O-])c1 (stereo not drawn)	none
Cc1ccc(NC(=S)NCc2ccc3c(c2)OCO3)cc1C	none
Cc1nc(NC(=O)CC(C)C)sc1-c1csc(Nc2ccc(Cl)cc2Cl)n1	HCMV inh inconclusive (no result: Lassa entry inh, MARV entry inh)
COc1cc(CCN2C(=O)NC(c3cccc(C(F)(F)F)c3)C(C(C)=O)=C2C)cc(OC)c1OC (stereo not drawn)	none (no result: HCMV inh, HCV inhibitor, FMDV antiviral)
Cc1ccc2nc(-c3ccccc3Cl)cc(C(=O)Nc3cc(C)on3)c2c1	HCV inhibitor 12.6µM, FMDV antiviral inconclusive
Cc1cc(N/N=C/c2ccccc2[N+](=O)[O-])nc(-n2nc(C)cc2C)n1	Lassa entry inh inconclusive, HCMV inh -98.6, HCV inhibitor 2.51µM, FMDV antiviral inconclusive, MARV entry inh inconclusive
CC(=O)N(C)CC#CCN1CCCC(CO)C1 (stereo not drawn)	HCMV inh -60.7 (no result: Lassa entry inh, HCV inhibitor, MARV entry inh)
O=C(C1CCN(S(=O)(=O)c2ccc(F)cc2)CC1)N1CC=C(c2ccccc2)CC1	Lassa entry inh inconclusive, HCMV inh -100.7, HCV inhibitor inconclusive
